Test results as given in PubChem BioAssay (EPA / NIEHS).
Inconclusive results are not listed. The source made the active and inactive calls. The calls were made as follows, unless noted: active = hit-call score of the fitted dose curve at least 0.9, where 1 is the maximum; inconclusive = response in the unintended direction; inactive = score below 0.9.

Experiments:
[1] = ATG_TAL_CIS: Attagene CIS-FACTORIAL HepG2 Assay for human TAL Basal Promoter (AID 2282966; active = hit-call score of the fitted dose curve at least 0.9, where 1 is the maximum; inactive = score below 0.9;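 also: background control endpoint measuring basal TAL promoter reporter mRNA not a specific factor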); conditions: HepG2 Attagene cis-factorial TAL promoter reporter; actives raise or lower the signal
How it was run: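 Transiently transfected HepG2 (cis-regulated reporter units), 24 h treatment, mRNA read by fluorescent CE after RT-PCR; bidirectional fit, DMSO baseline.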

[2] = ATG_VDRE_CIS: Attagene CIS-FACTORIAL HepG2 Assay for human Vitamin D Receptor Element (VDRE) (AID 2282968; active = hit-call score of the fitted dose curve at least 0.9, where 1 is the maximum; inactive = score below 0.9); conditions: HepG2 VDRE cis-reporter transcription, actives raise or lower the signal
How it was run: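 Readout is VDRE-driven reporter mRNA reflecting endogenous factor activity in human HepG2 cells, sampled 24 h post-dose. Quantification used labelled RT-PCR products separated by capillary electrophoresis; bidirectional analysis relative to DMSO.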

[3] = molecular target: Estrogen receptor (Homo sapiens) (UniProt P03372); assay: ATG_ERa_TRANS: Attagene TRANS-FACTORIAL HepG2 Assay for human Estrogen Receptor alpha (ERa) (AID 2282970); conditions: HepG2 Attagene TRANS ERa GAL4 reporter, mRNA
How it was run: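 One of 30 multiplexed endpoints from a HepG2 TRANS system, this one reports ERa-Gal4-driven reporter mRNA. Transcripts were quantified 24 hours post-dosing by fluorescent RT-PCR and capillary electrophoresis, with activity scored as induction over DMSO.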

[4] = molecular target: X-box-binding protein 1 (Homo sapiens) (UniProt P17861); assay: ATG_Xbp1_CIS: Attagene CIS-FACTORIAL HepG2 Assay for human X-box Binding Protein 1 (XBP1) (AID 2282972; active = hit-call score of the fitted dose curve at least 0.9, where 1 is the maximum; inactive = score below 0.9); conditions: HepG2 XBP1 cis-element reporter, Attagene multiplex; actives raise or lower the signal
How it was run: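 Human hepatoma HepG2, cis-element reporter system, 24 h treatment; mRNA quantified by RT-PCR/CE fluorescence; fit relative to DMSO.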

[5] = ATG_GAL4_TRANS: Attagene TRANS-FACTORIAL HepG2 Assay for GAL4 (Internal Marker) (AID 2282976); conditions: HepG2 Attagene TRANS GAL4 internal marker reporter
How it was run: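 HepG2 cells transiently transfected with multiplexed GAL4-UAS reporter constructs were dosed for 24 h. Reporter mRNA was measured by RT-PCR, 6-FAM primer extension, HpaI digestion and capillary electrophoresis, and gain of signal was fitted relative to DMSO.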

[6] = ATG_M_19_TRANS: Attagene TRANS-FACTORIAL HepG2 Assay for M19 Transcription Factor (Internal Marker) (AID 2282974); conditions: HepG2 Attagene TRANS-FACTORIAL M19 internal marker reporter
How it was run: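 After transfection of HepG2 with GAL4-UAS-driven reporter constructs, cells are dosed for 24 h. Total RNA is reverse-transcribed, reporter sequences PCR-amplified and labelled, then HpaI-digested and sized by capillary electrophoresis.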

[7] = molecular target: Nuclear receptor subfamily 1 group I member 3 (Homo sapiens) (UniProt Q14994); assay: ATG_CAR_TRANS: Attagene TRANS-FACTORIAL HepG2 Assay for human Constitutive Androstane Receptor (CAR) (AID 2282969); conditions: HepG2 Attagene TRANS-FACTORIAL CAR reporter;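 also: activators raise reporter mRNA above DMSO so AC50 marks induction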
How it was run: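 Signal is reporter mRNA induction relative to DMSO, measured 24 h after dosing by RT-PCR with fluorescent primer extension and capillary electrophoresis. Human HepG2 liver cells carried transiently transfected chimeric NR-Gal4/GAL4-UAS reporter constructs.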

[8] = molecular target: Estrogen-related receptor gamma (Homo sapiens) (UniProt P62508); assay: ATG_ERRg_TRANS: Attagene TRANS-FACTORIAL HepG2 Assay for human Estrogen-Related Receptor gamma (ERRg) (AID 2282977); conditions: HepG2 Attagene TRANS reporter, ERRg transactivation;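 also: hits increase reporter signal over DMSO so potencies reflect activators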
How it was run: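 Induction of reporter transcripts through a chimeric NR-Gal4 protein is quantified in transfected human HepG2 liver cells after 24 h chemical exposure, using RT-PCR with capillary electrophoresis detection and DMSO as baseline.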

Measured: AC50

Chain of Estrogen-related receptor gamma (Homo sapiens) (P62508 whole entry, looked up, the tested form may be a part): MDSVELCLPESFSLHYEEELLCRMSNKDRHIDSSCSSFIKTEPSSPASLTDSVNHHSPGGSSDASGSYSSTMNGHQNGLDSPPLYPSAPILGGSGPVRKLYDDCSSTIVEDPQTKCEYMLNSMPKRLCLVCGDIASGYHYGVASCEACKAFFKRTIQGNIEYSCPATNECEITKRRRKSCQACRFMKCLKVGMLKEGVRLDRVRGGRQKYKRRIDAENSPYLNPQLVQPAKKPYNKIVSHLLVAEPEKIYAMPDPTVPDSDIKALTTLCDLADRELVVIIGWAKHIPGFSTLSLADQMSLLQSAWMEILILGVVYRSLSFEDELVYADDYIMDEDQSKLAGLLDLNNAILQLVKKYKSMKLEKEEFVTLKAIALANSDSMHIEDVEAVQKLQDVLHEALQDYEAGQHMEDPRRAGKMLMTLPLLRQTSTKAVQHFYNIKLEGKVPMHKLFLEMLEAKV
Chain of Nuclear receptor subfamily 1 group I member 3 (Homo sapiens) (Q14994 whole entry, looked up, the tested form may be a part): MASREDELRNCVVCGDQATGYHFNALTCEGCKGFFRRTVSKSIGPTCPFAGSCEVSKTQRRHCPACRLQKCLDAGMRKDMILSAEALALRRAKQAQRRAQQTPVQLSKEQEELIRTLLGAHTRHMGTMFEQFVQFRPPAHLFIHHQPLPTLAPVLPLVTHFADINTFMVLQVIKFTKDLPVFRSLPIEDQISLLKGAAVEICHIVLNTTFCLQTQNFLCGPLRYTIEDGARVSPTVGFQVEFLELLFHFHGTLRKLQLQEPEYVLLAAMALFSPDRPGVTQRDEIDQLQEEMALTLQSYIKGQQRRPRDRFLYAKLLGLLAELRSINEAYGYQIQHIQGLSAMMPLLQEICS
Chain of Estrogen receptor (Homo sapiens) (P03372 whole entry, looked up, the tested form may be a part): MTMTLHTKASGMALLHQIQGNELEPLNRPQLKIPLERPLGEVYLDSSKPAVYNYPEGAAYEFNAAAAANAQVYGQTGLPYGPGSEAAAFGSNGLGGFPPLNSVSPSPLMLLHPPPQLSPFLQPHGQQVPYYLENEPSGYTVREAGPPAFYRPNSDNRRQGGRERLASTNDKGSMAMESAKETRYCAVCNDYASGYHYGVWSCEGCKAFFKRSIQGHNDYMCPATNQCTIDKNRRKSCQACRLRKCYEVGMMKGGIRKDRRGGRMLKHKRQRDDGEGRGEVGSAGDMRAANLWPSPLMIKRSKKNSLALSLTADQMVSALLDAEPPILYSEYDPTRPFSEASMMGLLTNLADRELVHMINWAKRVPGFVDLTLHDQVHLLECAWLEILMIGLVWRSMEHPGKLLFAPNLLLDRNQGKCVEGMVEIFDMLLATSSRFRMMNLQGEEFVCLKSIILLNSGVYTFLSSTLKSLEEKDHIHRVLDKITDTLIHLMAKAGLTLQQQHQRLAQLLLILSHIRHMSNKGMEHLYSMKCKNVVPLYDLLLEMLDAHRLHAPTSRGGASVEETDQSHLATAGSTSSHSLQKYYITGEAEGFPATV
Chain of X-box-binding protein 1 (Homo sapiens) (P17861 whole entry, looked up): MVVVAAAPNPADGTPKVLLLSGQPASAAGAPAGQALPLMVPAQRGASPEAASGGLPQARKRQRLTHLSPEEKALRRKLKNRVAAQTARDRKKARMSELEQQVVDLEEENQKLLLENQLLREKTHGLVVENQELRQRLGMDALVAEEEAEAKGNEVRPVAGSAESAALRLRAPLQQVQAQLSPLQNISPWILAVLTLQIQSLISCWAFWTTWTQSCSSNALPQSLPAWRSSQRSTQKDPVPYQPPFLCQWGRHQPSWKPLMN

CCCc1ccc(OC)cc1
inactive: [1] | [2] | [3] | [4] | [5]

CCCCCCCC/C=C\CCCCCCCC(=O)OCCO
inactive: [1] | [2] | [4] | [6]

COc1cc(NC(=O)CC(C)=O)c(OC)cc1Cl
not listed: [2]
inactive: all other assays above

CN(C)CCCN(C)C
inactive: [1] | [2] | [3] | [4] | [5]

Nc1ccc(N)c(Cl)c1
inactive: [1] | [7] | [4] | [6]
active: [2] 33.4 µM | [3] 25.5 µM

C[C@]12C=CC(=O)C=C1CC[C@@H]1[C@@H]2[C@@H](O)C[C@@]2(C)[C@H]1CC[C@]2(O)C(=O)CO
inactive: [1] | [4] | [6] | [5] | [8]

O=CC1CC1
inactive: [1] | [2] | [4] | [6] | [5]

CC1=CC[C@H](C(C)C)C=C1
not listed: [2] | [8]
inactive: all other assays above

CCOC(=O)[C@H](C)O
inactive: [1] | [2] | [4] | [6] | [5]

C[Si](C)O[Si](C)(C)O[Si](C)(C)O[Si](C)C
inactive: [1] | [2] | [4] | [5]
active: [3] 30.3 µM

CCOc1ccc(N)c([N+](=O)[O-])c1
inactive: [1] | [2] | [7] | [4]

CC(C)CCCCCOC(=O)CCS
inactive: [1] | [2] | [3] | [4] | [6]

CCCCC(CC)COC(=O)c1ccccc1 (stereo not drawn)
active: [3] 34.6 µM
inactive: [1] | [2] | [7] | [4]

CCN(CCC#N)c1ccc(N=Nc2c(Cl)cc([N+](=O)[O-])cc2Cl)cc1
inactive: [1] | [8]

CCN(CCO)c1cccc(C)c1
inactive: all assays above

Cc1ccc(OC(=O)CC(C)C)cc1
inactive: [1] | [7] | [3] | [4] | [5]

OCCNCc1ccccc1
not listed: [4] | [8]
inactive: all other assays above

C=CCCCCCCCCC(=O)OCCCC
inactive: [1] | [2] | [7] | [3] | [6]

CCCCCc1ccc(Cl)cc1
inactive: [1] | [2] | [3] | [6] | [5]
